Measurements taken from the supplement of paper PMC13380429.

Assays:
[1] = tested on: Vero E6 infected with SARS-CoV-2; assay: morphology score (similarity to uninfected cells); higher = more like uninfected cells; details: 24 h
[2] = tested on: Vero E6 infected with SARS-CoV-2; assay: SARS-CoV-2 infection rate relative to infected DMSO; higher = more infection, active = 60 or less; details: 24 h

Compound	morphology score [1]	SARS-CoV-2 infection rate [2]
CO[C@H]1CC[C@@H](C(=O)c2ccc3nc4c(cc3c2)CCCO4)CC1 (10 µM)	0.0672	104% (inactive)
Oc1c(Cl)cc(Cl)c(Cl)c1Cc1c(O)c(Cl)cc(Cl)c1Cl [hexachlorophene] (10 µM)	0.167	83.5% (inactive)
CC[C@H]1[C@@H](O)[C@@H]2[C@H](CC[C@]3(C)[C@@H]([C@H](C)CCOS(=O)(=O)O)CC[C@@H]23)[C@@]2(C)CC[C@@H](O)C[C@@H]12 (10 µM)	-0.0685	106% (inactive)
COc1ccc(CNC(=O)Nc2ncc([N+](=O)[O-])s2)cc1 (10 µM)	-0.141	106% (inactive)
CCCCNc1ccc(C(=O)OCCN(C)C)cc1 [tetracaine] (10 µM)	-0.144	116% (inactive)
CC(C)(C)c1cc(/C=C(\C#N)C(N)=S)cc(C(C)(C)C)c1O [tyrphostin-AG-879] (0.833333 µM)	0.166	102% (inactive)
CNCCC=C1c2ccccc2CCc2ccccc21 [nortriptyline] (0.833333 µM)	-0.1	110% (inactive)
O=C(O)COC(=O)Cc1ccccc1Nc1c(Cl)cccc1Cl [aceclofenac] (10 µM)	-0.0479	110% (inactive)
CC(=O)N1CCC(NC(=O)c2ccc(F)cc2)CC1 (10 µM)	0.0529	110% (inactive)
OC[C@H]1O[C@@H](Oc2cc(O)cc(/C=C/c3ccc(O)cc3)c2)[C@H](O)[C@@H](O)[C@@H]1O [polydatin] (10 µM)	0.0104	104% (inactive)
CC(C)CC(N)=O [isovaleramide] (10 µM)	0.0817	104% (inactive)
C#Cc1cccc(Nc2ncnc3cc(OC)c(OCCCCCCC(=O)NO)cc23)c1 (0.833333 µM)	-0.262	122% (inactive)
CCCN(CCC)C(=O)C(CCC(=O)O)NC(=O)c1ccccc1 (configuration not stated) [proglumide] (10 µM)	0.0817	107% (inactive)
Oc1ccc([C@@H]2Oc3ccc(O)cc3[C@@H]3CCC[C@@H]32)cc1 [erteberel] (10 µM)	0.0963	113% (inactive)
COc1cccc(CCc2ccccc2OCC[C@@H]2C[C@@H](O)CN2C)c1 (10 µM)	0.533	54.5% (active)
CC1(C)OC(=O)NC1=O [dimethadione] (10 µM)	-0.0571	102% (inactive)

Compound	morphology score [1]	SARS-CoV-2 infection rate [2]
CN(C(=O)/C=C/c1ccoc1)[C@@H]1CC[C@@]2(O)[C@H]3Cc4ccc(O)c5c4[C@@]2(CCN3CC2CC2)[C@H]1O5 [nalfurafine] (10 µM)	-0.0681	108% (inactive)
CC(NC(C)(C)C)C(=O)c1cccc(Cl)c1 (configuration not stated) [bupropion] (10 µM)	0.00981	96.5% (inactive)
Nc1ccncc1 [dalfampridine] (10 µM)	0.0807	103% (inactive)
CC1(C)CC(O)CC(C)(C)N1[O] [tempol] (10 µM)	0.209	97% (inactive)
N[C@@]1(C(=O)O)CC[C@H]2[C@H](C(=O)O)[C@H]21 [eglumetad] (10 µM)	-0.0541	114% (inactive)
CC1(N)CCN(c2cnc(-c3cccc(Cl)c3Cl)c(N)n2)CC1 (0.833333 µM)	0.0281	112% (inactive)
NCCc1c[nH]c2ccc(O)cc12 [serotonin] (10 µM)	0.0634	108% (inactive)
N#CCCCSC(=N)N [kevetrin] (10 µM)	0.195	92% (inactive)
COC(=O)N1CCN(Cc2cccc(NC(=O)Nc3ccc(C)nc3)c2F)CC1 [omecamtiv-mecarbil] (10 µM)	0.272	99% (inactive)
Nc1nnc(Sc2ncc([N+](=O)[O-])s2)s1 (0.833333 µM)	0.248	90.5% (inactive)
CN1CCC(=C2c3ccccc3CC(=O)c3sccc32)CC1 [ketotifen] (10 µM)	0.144	101% (inactive)
CCOCc1nc2c(N)nc3ccccc3c2n1CC(C)(C)O [resiquimod] (10 µM)	0.0727	113% (inactive)
CCCN(C/C=C/I)C1CCc2cccc(O)c2C1 (configuration not stated) [8-hydroxy-PIPAT] (10 µM)	-0.0478	106% (inactive)
COc1cc2c3cc1Oc1cc(ccc1O)C[C@@H]1c4c(cc(OC)c(O)c4Oc4ccc(cc4)C[C@@H]3N(C)CC2)CC[N+]1(C)C [tubocurarine] (10 µM)	-0.0274	110% (inactive)
c1ccc(C(NCc2cccnc2)(c2ccccc2)c2ccccc2)cc1 (10 µM)	-0.069	104% (inactive)
